IL-1B inflam inh = qHTS for Inhibitors of Inflammasome Signaling: IL-1-beta AlphaLISA Primary Screen; activity change, % at 57.5 µM; actives 4.7% (n = 360,000); THP-1 LPS/ATP IL-1B secretion, AlphaLISA, 16 h; active compounds read low; in the data active = activity change below about -50%; inconclusive = mostly about -30% to -49%
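Secreted IL-1B measured by AlphaLISA bead assay after 16 h compound exposure of THP-1 cells; compounds (final up to 57.5 uM) added 1 h before LPS (250 ng/mL) and ATP (1.25 mM) stimulation; lower signal means less secretion.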
HT1080NT lethal = qHTS for induction of synthetic lethality in tumor cells producing 2HG: qHTS for the HT-1080-NT fibrosarcoma cell line. HT-1080-NT fibrosarcoma viability, CellTiter-Glo ATP luminescence, 48 h. Potency, µM (highest dose often 46.1 µM), without a hit: top-dose activity, negative = less viability, usual class: cytotoxic. actives 1.6% (n = 360,000). AID 686970, 2013;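 also: NT is the 2HG producing partner of a matched IDH1 knockdown line; potency is read from the fitted curve at half-maximal effect; 0% = DMSO-treated cells and -100% = media-only wells without cells; nearly all actives have a fitted effect of over 55% in size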
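Compounds were tested in concentration-response format on HT-1080-NT cells for 48 hours at 37 degrees C. Cell viability came from CellTiter-Glo luminescence; curves were classified by r2, response magnitude and activity.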
DT40 TDP1 no CPT = qHTS for Inhibitors of human tyrosyl-DNA phosphodiesterase 1 (TDP1): qHTS in cells in absence of CPT; DT40 Tdp1-/- hTDP1 cells, no CPT, ATP luminescence, 48 h; Potency, µM (highest dose often 46.2 µM), for the others: at the highest dose activity change, negative = growth inhibition, usual class: inhibitors; actives 15% (n = 420,000); AID 686978, 2013; also: potency is read from the fitted curve at half-maximal effect; nearly all actives have a fitted effect of over 55% in size
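Cells were dispensed at 400 per well, compounds added by pin tool, plates incubated ≥48 hr at 37 °C, then CellTiter-Glo added for 30 min at room temperature before luminescence reading. Line: DT40 Tdp1-/- complemented with hTDP1; camptothecin omitted.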
ELG1 repair inh = qHTS screen for small molecules that inhibit ELG1-dependent DNA repair in human embryonic kidney (HEK293T) cells expressing luciferase-tagged ELG1; HEK293T ELG1-luciferase reporter, luminescence, 16 h; DNA damage induced by 5-fluorouridine; Potency, µM (series often up to 46.1 µM), for inactives: top-dose activity change, negative = inhibition, hits mostly inhibitors; actives 2.3% (n = 330,000); also: potency is read from the fitted curve at half-maximal effect; nearly all actives have a fitted effect of over 55% in size
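HEK293T cells expressing luciferase-tagged ELG1 (2,000/well) received 5-Fluorouridine plus compound or DMSO for 16 hr at 37 °C. Luciferase was read by ONE-Glo luminescence after 30 min at room temperature.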
HT1080 IDH1KD tx = qHTS for induction of synthetic lethality in tumor cells producing 2HG: qHTS for the HT-1080-IDH1KD cell line; actives 2% (n = 360,000); Potency, µM (series often up to 46.1 µM), for the others: at the top dose activity, negative = toxicity, usual class: cytotoxic; AID 686971, 2013; HT-1080 IDH1 knockdown viability, ATP luminescence, 48 h;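 also: potency is read from the fitted curve at half-maximal effect; 0% = DMSO wells and -100% = cell-free medium wells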
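HT-1080-IDH1KD cells (IDH1 knocked down), 750/well in RPMI with 5% FBS, treated with compound 48 h at 37 degrees C. Viability by CellTiter-Glo luminescence, normalised to DMSO and no-cell wells; concentration-response curves classed.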
TDP1 cell CPT = qHTS for Inhibitors of human tyrosyl-DNA phosphodiesterase 1 (TDP1): qHTS in cells in presence of CPT; chicken DT40 Tdp1-/-;hTDP1 cells + 20 nM CPT, ATP luminescence, 48 h; Potency, µM (highest dose often 46.2 µM), without a hit: at the highest dose activity change, negative = growth inhibition, hits mostly inhibitors; actives 12% (n = 420,000); also: potency is read from the fitted curve at half-maximal effect; nearly all actives have a fitted effect of over 55% in size
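Chicken DT40 Tdp1-/- cells complemented with human TDP1, 400 cells/well, exposed to compounds plus 20 nM camptothecin for at least 48 h at 37 C; viability read as ATP content by CellTiter-Glo luminescence.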
* hit, by the source's call; i = inactive; ? = inconclusive; . = no result shown; [ ] = remark or other dose. Compounds with a hit are over-represented: about 19% of the library has one in this group of screens. Unless noted, calls follow the shape of the dose curve; as a rule, active = well fitted curve in the direction sought with a large enough effect; inconclusive = small, poorly fitted or top-dose-only effect, or another doubt; inactive = no such curve, though single readings can be large; an effect the other way counts as inactive or inconclusive. Unless noted, % is scaled to controls: 0 for no effect and ±100 for the full control effect.

SMILES	IL-1B inflam inh	HT1080NT lethal	DT40 TDP1 no CPT	ELG1 repair inh	HT1080 IDH1KD tx	TDP1 cell CPT
CC1CC(C)CN(C(=O)CSc2nc(Cc3cccs3)nc3ccccc23)C1 (configuration not stated)	-61*	?	21µM*	?	?	?
O=C(CN(c1ccc(F)cc1)S(=O)(=O)c1ccccc1)N1CCOCC1	2	-1%	-9%	.	-2%	-3%
CC(C)=CCCC1=CC[C@H](C(=O)O)[C@H](C(=O)O)C1	.	.	0%[9.04 µM]	.	.	3%[9.04 µM]
COc1cc(C(=O)n2nc(-c3ccco3)nc2NCc2ccc(Cl)cc2)cc(OC)c1OC	.	.	?	.	.	-19%
CCN1CCN(C(c2cccs2)C(C)NC(=S)Nc2cccc(C)c2C)CC1 (configuration not stated)	?	13%	?	1%	9%	?
OC1(c2cccnc2)CCN(Cc2ccc3c(c2)CN(Cc2cccc(F)c2F)CCO3)CC1	.	.	?	.	.	0%[9.04 µM]
C=C(C)COC(=O)c1ccccc1C(=O)OCC1(C)CO1 (configuration not stated)	12	4%	?	.	7%	?
CC(C)/C=C/C(=O)N1CCC(N2CCC(C(=O)NCC3CCCO3)CC2)CC1 (configuration not stated)	?	0%	-10%	.	-1%	3%
O[C@H]1C[C@H](c2ccccc2)N(Cc2cccs2)C[C@@H]1n1cc(-c2ccc(F)cc2)nn1	-79*	23µM*	23µM*	.	18µM*	23µM*
CCN(c1ccccc1)S(=O)(=O)c1ccc(C(=O)Nc2nnc(-c3ccco3)o2)cc1	14	?	18µM*	?	?	?
Cc1c(C(=O)O/N=C(\N)c2ccccn2)cccc1[N+](=O)[O-]	-12	-27%	?	?	?	?
CCCC(=O)Nc1sc(C)c(C)c1C(=O)Nc1cccc(C)c1	-59*	7%	-7%	-9%	-3%	-13%
COCCOC(=O)c1c(NC(=O)CN2c3ccccc3CC2C)sc(C(N)=O)c1C (configuration not stated)	17	-14%	?	9.2µM*	-11%	?
COc1ccc(Cl)cc1Nc1nc(-c2sc(NC(=O)C(C)(C)C)nc2C)cs1	-4	-6%	3.7µM*	?	-10%	5.2µM*
CC(NC(=O)Cn1cccc1)c1ccccc1 (configuration not stated)	-3	15%	-29%	2%	12%	-4%
Cc1cccc(N/C(=N/S(=O)(=O)c2ccccc2)c2ccccc2)n1	-6	17%	1%	9%	7%	?
O=C(Nc1ccc(Nc2ccccc2)cc1)C(Cl)Cl	-89*	2%	1.8µM*	-15%	-15%	1.2µM*
C=C(C)Cn1c(SCC(=O)c2ccc(OC)cc2)nc2sc3c(c2c1=O)CCCC3	.	.	12µM*	.	.	10µM*
COc1cc(SC#N)ccc1N=Cc1c(C)[nH]n(-c2ccc(C)c(C)c2)c1=O	-98*	21µM*	2.6µM*	?	15µM*	3.3µM*
O=C(CCCn1c2ccccc2c(=O)c2ccccc21)Nc1cccc(Cl)c1	.	.	16µM*	.	.	?
O=C(Nc1cccc(Cl)c1)c1ccc(F)c(S(=O)(=O)N2CCC3(CC2)OCCO3)c1	.	.	13µM*	.	.	15µM*
COc1ccc(CNC(=S)NC2CCCC2)cc1	2	-1%	?	4%	1%	?
CC(=O)N1CCCC1c1nc2ccccc2n1Cc1ccccc1C (configuration not stated)	.	.	-29%	.	.	?
CCCn1c(SCC(=O)Nc2ccccc2CC)nnc1C(C)C	22	2%	18µM*	11%	?	21µM*
COc1ccc(C(=O)Nc2ccc3nc(C)sc3c2)cc1OC	-58*	7%	-17%	?	2%	0%
SMILES	IL-1B inflam inh	HT1080NT lethal	DT40 TDP1 no CPT	ELG1 repair inh	HT1080 IDH1KD tx	TDP1 cell CPT
COc1ccc(-c2cc(C(=O)NCCc3ccccc3)no2)cc1OC	-1	-3%	-14%	?	8%	-23%
C#CCOCCOCCOCCNc1nc(N2CCN(C(=O)CCCCCCCCCCNC(=O)[C@H](CCCCN)n3cc(C)nn3)CC2)nc(N2CCN(C(=O)CCCCCCCCCCNC(=O)[C@H](CCCCN)n3cc(CCCC(=O)O)nn3)CC2)n1	0	1%	-7%	5%	3%	-4%
CC(C)CC(=O)Nc1nc(-c2ccc(S(=O)(=O)N3CCOCC3)cc2)cs1	i	?	16µM*	?	-13%	13µM*
CCOC(=O)C(CC)Sc1nnc2[nH]c(=O)cc(C)n12 (configuration not stated)	.	.	2%	.	.	24%
COc1ccc(C2=CCCC2)c(OC)c1	4	10%	-23%	.	?	-19%
CCCNC(=O)CSc1nc(COc2ccccc2)nc2ccccc12	-67*	1%	?	6%	12%	-1%
O=C(c1ccccc1)c1ccc(OCCCCN2CCCCC2)cc1	-11	-13%	-1%	5%	-7%	-18%
COc1cc(C(=O)COC(=O)c2ccc3c(c2)OCCO3)cc(OC)c1OC	-12	?	?	.	?	15µM*
CCn1cc(CN2CCCC(C(=O)c3ccc(-c4ccccc4)c(F)c3)C2)cn1 (configuration not stated)	-81*	?	23µM*	-22%	21µM*	18µM*
COc1ccccc1C(CNC(=O)c1ccc(S(=O)(=O)N2CCCCC2)cc1)N(C)C (configuration not stated)	11	7%	25%	4%	-3%	6%
O=C(Nc1ccc2snnc2c1)Nc1cccc2ccccc12	-26	?	?	?	?	23µM*
COc1cc2nc(Nc3ccc(C)c(C)c3)nc(N)c2cc1OC	-98*	?	15µM*	-3%	?	23µM*
CCOCCCNC(=O)c1cccc(NC(=O)C2=C(C)OCCS2)c1	9	3%	3%	-2%	6%	5%

High-throughput results from PubChem BioAssay.
